Screens: PubChem BioAssay, several laboratories
M1 antag = M1 muscarinic receptor (rat) antagonism. CHO-M1 cells, Fluo-4 calcium, ACh EC80 antagonist mode; hits give low values. P08482. B-score at 10 µM. 3.4% of 64,000 active;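 active = calcium fluorescence response, raw or row-and-column corrected B-score, differing from the plate sample mean either way at a set confidence level, mostly lower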
Target sequence (P08482 whole entry, looked up): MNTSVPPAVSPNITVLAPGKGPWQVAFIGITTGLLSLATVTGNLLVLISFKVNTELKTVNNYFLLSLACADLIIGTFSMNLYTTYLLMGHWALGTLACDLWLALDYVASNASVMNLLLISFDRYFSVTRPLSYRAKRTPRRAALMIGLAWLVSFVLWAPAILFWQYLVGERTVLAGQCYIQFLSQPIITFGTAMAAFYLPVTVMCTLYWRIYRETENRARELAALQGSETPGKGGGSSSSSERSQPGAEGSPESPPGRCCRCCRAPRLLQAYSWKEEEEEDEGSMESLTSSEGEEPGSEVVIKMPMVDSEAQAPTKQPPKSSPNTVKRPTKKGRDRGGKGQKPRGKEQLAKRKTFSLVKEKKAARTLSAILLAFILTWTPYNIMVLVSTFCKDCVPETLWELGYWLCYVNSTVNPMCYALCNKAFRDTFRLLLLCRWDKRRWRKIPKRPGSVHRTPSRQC
M1 ag = activates the M1 muscarinic receptor | CHO-M1 cells, Fluo-4 calcium fluorescence, agonist mode; hits give high values | B-score at 10 µM | 3% of 64,000 active;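 active = fluorescence rise, raw or as B-score row- and column-corrected plate score, outside the 99.7% band of its plate's samples, either direction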
PTK2B oligo ant = antagonists of human Pyk2 oligomerization. 0.83% of 99,000 active. Q293 cells, Pyk2 FERM NanoBiT luminescence; hits give low values. z-score (the deposit names both 25 µM and 10 µM);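 active = Z-score of -3 or lower, scaled per plate to the spread of control and sample wells; inactive = z-score above -3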;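 also: negative z-score means lost luminescence so less FERM oligomerization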
Cav3 T inh = inhibitors of human Cav3.2 T-type calcium channel. O95180. Cav3.2-expressing cells, Fluo-4 calcium fluorescence FDSS; hits give low values. B-score at 10 µM. 4% of 100,000 active. AID 449739;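 active = single-dose well whose peak fluorescence ratio is a statistical outlier from its plate by either plate-standardised score or position-corrected B-score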
* hit, by the source's call; . = not tested or not shown. Sampled rows, rich in hits. Any-hit rate of the full collection: about 7.1%.

SMILES | M1 antag | M1 ag | PTK2B oligo ant | Cav3 T inh
O=C(Nc1nnc(-c2ccc3c(c2)CCCC3)o1)c1ccc(Cl)cc1Cl | . | . | . | -3.21*
Cc1cccc(C(=O)O/N=C(\N)Cc2ccc([N+](=O)[O-])cc2)c1 | . | . | 1.09 | -4.49*
CCc1cc(/C(Cc2csc(C)n2)=N/O)c(O)cc1O | . | . | 0.24 | -5.22*
Cc1ccc(CN2CCN(/N=C/c3ccc(C(F)(F)F)cc3)CC2)c(C)c1 | . | . | -0.41 | .
Cc1nnc(SCC(=O)Nc2ccc(Br)cn2)[nH]c1=O | 0.999* | 0.198 | 0.09 | 0.0362
CCCCC(=O)c1c(O)c2ccccc2oc1=O | 0.126 | 0.00495 | 0.55 | -1.22
COC(=O)C1CCN(c2nc3ccccc3nc2C(C#N)C(=O)OCC(C)C)CC1 (centres undefined) | -0.157 | 0.56 | -2.69 | -3.4
COc1ccc(-c2cn(-c3ccc(C)cc3)c(=O)n2CC(=O)Nc2cccc(F)c2)cc1 | . | . | -0.86 | -5.03*
CC1CCC(C(=O)NC(C(=O)NCc2cccnc2)C(C)C)CC1 (centres undefined) | . | . | -0.17 | 0.149
CC1(C(=O)NC2CCCCCCC2)CCC(=O)N1Cc1cccs1 (centres undefined) | . | . | 0 | 0.345
CSc1sc(C(=O)O)c(C)c1C(C)=O | . | . | -0.43 | -1.47
Cc1ccc(NC(=O)c2cc3c(s2)CCC3)cc1S(=O)(=O)N1CCOCC1 | . | . | -3.25* | 0.249
CCOC(=O)N1CCN(C(=S)NCCOC)CC1 | . | . | 2.15 | 1.55
CCO/N=C(\C)c1c(O)c(CC)c(-c2ccccc2)n(-c2ccccc2)c1=O | . | . | 0.19 | -3.85*
Cc1cccc(C)c1NC(=S)N/N=C/c1ccc(OCCC(C)C)cc1 | . | . | -0.65 | -0.267
CCN(CC)S(=O)(=O)c1cccc(-c2nnc(SC(C)C(=O)NCCC3=CCCCC3)o2)c1 (centres undefined) | -0.347 | 1.65 | -0.6 | -2.89*
CC12CC(c3ccccc3O1)N(C(=O)c1ccco1)C(=S)N2c1ccc(F)cc1 (centres undefined) | . | . | -0.4 | -2.62
O=C(CSCc1cnn(-c2ccccc2)c1-n1cccc1)NCC1CCCO1 (centres undefined) | -0.198 | -0.598 | 2.98 | 1.18
COC(=O)CN=C1OC(=O)N2C(=O)C3=C4[C@@H](C[C@H]5C(=O)N(c6ccccc6)C(=O)[C@H]5[C@H]4[C@@]12Cc1ccccc1)[C@H]1C(=O)N(c2ccccc2)C(=O)[C@H]1[C@H]3C | . | . | . | -0.779
Cc1cccc(N/C(=N\S(=O)(=O)c2ccccc2)C(F)(F)F)c1 | . | . | -0.01 | .
COc1ccc(NC(=O)CN(C2CCCCC2)S(C)(=O)=O)cc1OC | 1.23 | 0.0285 | -0.4 | 0.784
CCCCCc1c(C)nc(Nc2nc(C)c3cc(OC)ccc3n2)[nH]c1=O | 0.071 | 0.624 | 0.17 | -3.79*
CC(C)c1ccc(NC(=O)C(c2ccccc2)N2CCC3(CC2)OCCO3)cc1 (centres undefined) | . | . | -0.94 | -7.44*
Cc1cc2c3c(c1)C(C)(c1ccccc1)CC(C)(C)N3C(=O)C21C(C#N)=C(N)OC2=C1C(=O)CC(C)(C)C2 (centres undefined) | . | . | -0.84 | -2.13
CCOC(=O)C(C(C)=O)C(c1ccc(OCCC(C)C)cc1)C(C(C)=O)C(=O)OCC (centres undefined) | . | . | 0.59 | -2.94
SMILES | M1 antag | M1 ag | PTK2B oligo ant | Cav3 T inh
COc1ccc(CSc2nnc(Cc3sc(-c4ccccc4)nc3-c3ccccc3)o2)cc1 | . | . | -0.33 | -5.22*
NC(=O)CC(NC(=O)Cc1ccc(Br)cc1)c1ccc(N2CCN(c3ccc(F)cc3)CC2)c([N+](=O)[O-])c1 (centres undefined) | . | . | . | 0.973
Cc1ccc(-c2nn3c(C)nnc3s2)cc1NCc1c(F)cccc1Cl | -0.64 | -1.06 | -3.51* | -1.76
COc1c(F)c(F)c(C(=O)Nc2ccc(N3CCN(C(C)=O)CC3)c(Cl)c2)c(F)c1F | . | . | -1.18 | -1.23
C=C(C)COc1ccc(-c2[nH]ncc2-c2ccccc2OC)c(O)c1 | 0.533 | 0.438 | -2.05 | -3.44
CC1(C)Cc2c(C#N)c(SCc3ccccc3)nc(N3CCOCC3)c2CO1 | 0.0475 | -0.0798 | -2.39 | -1.5
O=C(c1ccc2nc(-c3ccco3)c(-c3ccco3)nc2c1)N1CCN(c2ccccc2)CC1 | -1.16 | 5.66* | -1.42 | -1.55
O=C(Cn1cnc2scc(-c3ccccc3)c2c1=O)N1CCOCC1 | 0.233 | -0.336 | 0.78 | -0.443
COc1ccc(-c2nnc(SCC(=O)N3c4ccccc4Sc4ccccc43)o2)cc1 | . | . | -1.02 | -5.58*
CC(OC(=O)c1snc(C(=O)NC2CCCCC2)c1N)C(=O)NC(C)(C)C (centres undefined) | . | . | 1.89 | 0.316
O=C(Cn1cccc1)N1CCc2ccccc21 | -0.0988 | 0.628 | 2.46 | 1.23
O=C(Cn1nc(Cc2cccnc2)c2ccccc2c1=O)N1CCN(c2ccccn2)CC1 | -0.0159 | -0.888 | . | -3.31*
C=CCn1cnc2c(c1=O)c1nc3ccccc3nc1n2-c1ccc(C)cc1 | 1.19 | 0.236 | . | .
O=C(c1nn(Cc2ccccc2)c(=O)c2ccccc12)N1CCc2ccccc2C1 | . | . | 1.16 | -4.05*
O=C1C(=O)c2c(C(=O)c3ccccc3)coc2-c2ccccc21 | . | . | -3.58* | -2.21
Cc1ccc2nc(N/N=C\c3ccc([N+](=O)[O-])o3)nc(-c3ccccc3)c2c1 | . | . | -3.96* | .
CCN(Cc1ccccc1)C(c1ccc(C(F)(F)F)cc1)c1nnnn1C(C)(C)C (centres undefined) | . | . | 0.11 | -4.35*
CCOC(=O)C[C@H]1c2ccccc2S(=O)(=O)N1c1ccccc1 | . | . | . | -2.07
CCOC(=O)c1ccc(NCc2nc3ccccc3[nH]2)cc1 | -0.425 | -1.89 | . | -0.134
CCCn1c(-c2cccnc2Cl)nc2cc(Cl)c(Cl)cc21 | . | . | -3.68* | -0.9
CCOC(=O)C1=NN(C(=O)Nc2cccc(C(F)(F)F)c2)C2C(=O)N(c3cccc(C(F)(F)F)c3)C(=O)C12 (centres undefined) | . | . | 0.48 | -5.73*
CSc1cccc(NC(=O)CN(C2CCCCC2)S(C)(=O)=O)c1 | -0.93 | 0.116 | -0.63 | -5.13*
O=C(O)CCCNc1cc(N2CCC3(CC2)OCCO3)c2noc3c2c1C(=O)c1ccccc1-3 | 0.416 | 6.19* | . | .
Cc1ccc(C2C(/C=C3/SC(=S)NC3=O)=C(c3cccs3)Oc3ccccc32)cc1 (centres undefined) | . | . | -1.61 | .
N#C/C(=C\c1ccc(Cl)cc1)c1nc2ncccc2[nH]1 | . | . | -0.84 | .
SMILES | M1 antag | M1 ag | PTK2B oligo ant | Cav3 T inh
O=C(Nc1ccccc1Cl)c1cc(S(=O)(=O)N2CCCCC2)ccc1N1CCOCC1 | . | . | -0.51 | -6.25*
Cc1nn(C)c(C)c1/C=N/N=C1\CCC2C3CCc4cc(O)ccc4C3CCC12C (centres undefined) | . | . | -0.54 | .
O=C(Cn1nc(Cc2cccnc2)c2ccccc2c1=O)NCc1ccc(F)cc1 | . | . | . | 0.0897
Cc1c(C(=O)NCC2COc3ccccc3O2)oc2ccc(S(=O)(=O)N3CC(C)CC(C)C3)cc12 (centres undefined) | . | . | -0.5 | -3.9*
CCc1[nH]nc2c1C1(C(=O)N(Cc3ccccc3)c3ccccc31)C(C#N)=C(N)O2 (centres undefined) | 2.45 | 0 | -1.34 | -1.56
COC(=O)[C@H]1[C@@H](C)N(Cc2ccccc2)C(=O)N[C@H]1c1ccccc1 | . | . | . | 0.462
